High-throughput results (PubChem BioAssay)
Sampled rows, rich in hits. Any-hit rate of the full collection: about 21%.
Shiga toxin inh: A qHTS for Small Molecule Inhibitors of Shiga Toxin | 9.2% of 290,000 active | AID 2315, 2010 | Vero cells, Shiga toxin protein synthesis inhibition reporter | inhibition, % at 38.7 µM; in the data active = inhibition mostly above about 28%, no sharp cut-off; inactive = mostly below about 43%
CHX counter: Cycloheximide Counterscreen for Small Molecule Inhibitors of Shiga Toxin. max response, %. AID 2314, 2010. cell reporter, cycloheximide protein synthesis inhibition counterscreen. 12% of 300,000 active; in the data active = max response mostly above about 13%, no sharp cut-off; inactive = mostly below about 14%; also: read at 38.3 µM for the half of the compounds with a filed dose
Pf growth 48h: Primary qHTS for delayed death inhibitors of the malarial parasite plastid, 48 hour incubation; P. falciparum luciferase growth in erythrocytes, 48 h; Potency, µM (doses to about 28.7 µM), usual class: inhibitors; 5.9% of 310,000 active
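In quantitative HTS format, infected erythrocytes bearing luciferase-reporter parasites were treated for a single generation at 37 C. Luminescence after adding detection reagent served as the growth measure.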
Pf growth 96h: Primary qHTS for delayed death inhibitors of the malarial parasite plastid, 96 hour incubation; 6.9% of 320,000 active; P. falciparum luciferase reporter growth, 96 h; AID 504834, 2011; Potency, µM (top dose mostly 28.7 µM), usual class: inhibitors
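Two-generation exposure (96 h) targets delayed-death phenotype. Reporter parasites carrying integrated firefly luciferase, in red cells at 2% hematocrit and 0.05% parasitemia final, kept at 37 C, 5% CO2; luminescence loss indicates inhibition.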
Of the large screens only hits and unclear results are named; the others gave an inactive call. Unless noted, calls follow the shape of the dose curve; as a rule, active = well fitted inhibition curve with a large enough effect; inconclusive = small, poorly fitted or top-dose-only effect, or another doubt; inactive = no such curve, though single readings can be large or run the other way.

Cc1cccc(-c2nnc3n2N=C(c2ccccc2Br)CS3)c1	Pf growth 48h inconclusive
CO/N=C/c1ccc(Oc2ccc(C)cc2)nc1	Shiga toxin inh 44.9, CHX counter 26.8
COc1cc(C(=O)NC2CCCc3ccccc32)ccc1OCC(=O)Nc1ccc(F)cc1 (configuration not stated)	Pf growth 48h inconclusive, Pf growth 96h 13µM
CCn1ccnc1CN(C)Cc1nc(Cc2cccc(C(F)(F)F)c2)no1	Pf growth 96h inconclusive
COc1cccc(Oc2cn[nH]c2-c2ccc(O)cc2O)c1	Pf growth 48h 5.2µM
CC(C)(Oc1ccc(Cl)cc1)C(=O)OCc1nc2ccsc2c(=O)[nH]1	none (no result: Shiga toxin inh, CHX counter)
O=C(c1ccco1)N1CCN(C(=O)c2cc3sccc3n2Cc2ccccc2)CC1	Pf growth 48h 12µM
O=C(Nc1ccc(Cl)c(Cl)c1)N1CCCCCC1	Shiga toxin inh 90, CHX counter 51
CC(C)C(NC(=O)c1ccco1)C(=O)OCC(=O)NCCc1ccccc1 (configuration not stated)	none (no result: Shiga toxin inh, CHX counter)
O=C(Nc1cccc(S(=O)(=O)Nc2ccccc2F)c1)c1ccc2ccccc2n1	none
O=C(/C=C/c1ccc2c(c1)OCO2)Nc1ccc(Cl)cn1	Shiga toxin inh 78, CHX counter 34
COCCNC(=S)NNc1ccccc1[N+](=O)[O-]	none
C=C(C)CSc1nc2sc3c(c2c(=O)n1-c1ccccc1)CCN(C)C3	Pf growth 48h 1.5µM, Pf growth 96h 0.83µM
O=C(CSc1ccccc1)Nc1nccs1	Shiga toxin inh 50.4, CHX counter 28.1
CC1=C(C(=O)Nc2ccc(CC(=O)NCc3ccc(OC(C)C)cc3)cc2)SCCO1	Shiga toxin inh 81.6, CHX counter 41.6, Pf growth 96h inconclusive
O=C(N=C1SC2CS(=O)(=O)CC2N1c1cccc(Cl)c1Cl)C1CCCO1 (configuration not stated)	none
Cc1cc(NC(=O)c2ccc(NC(=O)C3CC3)cc2)no1	Shiga toxin inh 61, CHX counter 30
O=C(COc1ccc(Br)cc1)NCCCN1CCCC1=O	Pf growth 96h inconclusive (no result: Shiga toxin inh, CHX counter)
CN1CCN(S(=O)(=O)c2ccc(NC(=O)c3cccc(S(=O)(=O)N4CCCC4)c3)cc2)CC1	Pf growth 48h 12µM, Pf growth 96h inconclusive
O=c1cc(N2CCCCC2)c(-c2ccccc2)nn1Cc1ccccc1Cl	Pf growth 48h 3.3µM, Pf growth 96h 2.6µM
COC(=O)c1ccc(NC(=O)C2CCN(S(C)(=O)=O)CC2)cc1	Pf growth 48h inconclusive, Pf growth 96h inconclusive
CC(C)C(=O)NC(=S)Nc1ccc(S(=O)(=O)N2CCN(C)CC2)cc1	none
O=c1c2c3nc4ccccc4nc3n(-c3ccc4c(c3)OCCO4)c2ncn1C1CCCC1	Pf growth 48h 8.28µM (no result: Pf growth 96h)
COc1cccc(Oc2cn[nH]c2-c2ccc(OC)cc2O)c1	Pf growth 48h 8.3µM (no result: Pf growth 96h)
O=c1n(Cc2ccccc2Cl)nc2n1-c1ccccc1SC2	Shiga toxin inh 40, CHX counter 48
CCN1CCN(CC(=O)N2N=C(c3cccs3)CC2c2ccc(OC)c(OC)c2)C(=O)C1=O (configuration not stated)	Pf growth 48h inconclusive, Pf growth 96h inconclusive
CN(C1CCCCC1)S(=O)(=O)c1cc2c(cc1Cl)NC(=O)CO2	Pf growth 96h inconclusive
O=C(N/N=C/c1cc([N+](=O)[O-])ccc1O)c1cccc(NC(=O)c2cccc(Cl)c2)c1	Pf growth 48h 2.33µM
O=C(Nc1ccc(Cl)c(S(=O)(=O)N2CCCCC2)c1)c1ccncc1	Pf growth 48h inconclusive, Pf growth 96h 7.4µM (no result: Shiga toxin inh, CHX counter)
Cc1[nH]c(=O)c(C#N)c(C)c1CCC(=O)NCc1cccc(C(F)(F)F)c1	none
O=C(Cn1nnc(-c2ccccc2)n1)N/N=C/c1cc([N+](=O)[O-])c(Cl)cc1Cl	none
Cn1c(CS/C(N)=N/N=C/c2ccccc2)c(Br)c(=O)n1-c1ccccc1	none
COc1ccc2ccc(O)c(CN3CC=C(c4ccccc4)CC3)c2c1	Pf growth 48h 1.7µM, Pf growth 96h inconclusive
CC(C)c1ccc(C(CC(=O)O)NC(=O)c2cccs2)cc1 (configuration not stated)	none
COc1ccc(C(=O)NC2CCSc3ccccc32)cc1S(=O)(=O)N1CCOCC1 (configuration not stated)	Pf growth 48h 12µM, Pf growth 96h inconclusive (no result: Shiga toxin inh, CHX counter)
CC(C)(C)OC(=O)N/N=C/c1ccc(N2CCOCC2)s1	Shiga toxin inh 89, CHX counter 55, Pf growth 96h inconclusive
O=C(CCCN1C(=O)c2cccnc2Oc2ccc(Cl)cc21)N1CCCCC1	Pf growth 48h inconclusive, Pf growth 96h 13µM
CC1=C(C(=O)OC(C)(C)C)C(c2cccc3ccccc23)NC(=O)N1 (configuration not stated)	Pf growth 48h inconclusive, Pf growth 96h inconclusive
Oc1ccc(CNCC2COc3ccccc3O2)cc1 (configuration not stated)	Pf growth 48h inconclusive, Pf growth 96h inconclusive
C[C@@H]1OC(Nc2ccc(N=Nc3ccccc3)cc2)[C@H](O)[C@H](O)[C@H]1O (some centres not stated)	Shiga toxin inh 52.1, CHX counter 35.2
COc1ccc(N(CC(=O)NC2CCCCCC2)S(=O)(=O)c2ccccc2)cc1Cl	Pf growth 48h inconclusive, Pf growth 96h inconclusive
CC(OC(=O)c1ccc2c(c1)OCCO2)C(=O)c1ccccc1 (configuration not stated)	none (no result: Shiga toxin inh, CHX counter)
Cc1ccc(S(=O)(=O)c2ccc(Cl)cc2)cc1S(=O)(=O)NC(C)C(=O)O (configuration not stated)	none
